Assay outcomes deposited in PubChem by several laboratories.
An excerpt weighted towards active compounds, which were near 2.9% of everything screened.
CF NFkB block: blocks PAF-induced NF-kB reporter in cystic fibrosis cells | KKLEB NF-kB-GFP reporter, GFP fluorescence overnight | inhibition, % at 5 µM | 360,000 compounds, 0.86% hits | AID 588850;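 active = at least 50% inhibition at 5 µM, scaled per plate between neutral and stimulator controls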;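 also: PAF is a Pseudomonas aeruginosa culture filtrate used as stimulus; plate controls were PAF-stimulated DMSO wells for no effect and unstimulated DMSO wells for full effect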
Shn3 inh set2: reduces Shn3 3'UTR luciferase signal in osteoblasts | 360,000 compounds, 0.52% hits | AID 588674 | inhibition, % at 12.5 µM | Clone20 osteoblast Shn3 3'UTR firefly luciferase, 24 h;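 active = mean inhibition of at least 75% with every replicate also reaching 75%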;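 also: 0% = median of neutral control wells and 100% = pilot-screen positive control compound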
KKLEB tox: reduces viability of KKLEB cystic fibrosis airway cells; activity change (cytotoxicity), % at 5 µM; 360,000 compounds, 0.36% hits; KKLEB CF airway cells viability, ATPlite luminescence, overnight; stronger effect = lower value; cells stimulated with P. aeruginosa culture filtrate; AID 602141;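 active = corrected activity change at or below -50% at 5 µM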
LMP1 NFkB inh: Epstein-Barr LMP1 NF-kappaB reporter inhibition. LMP1-induced NF-kappaB luciferase reporter cells, luminescence. AID 504558. 350,000 compounds, 0.69% hits. inhibition, % at 12.5 µM; in the data active = inhibition above about 41%;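 also: 0% = neutral control wells and 100% = reference inhibitor control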
Peg3 prom inh: Peg3 promoter activity inhibition; HeLa PEG-Prom luciferase reporter, luminescence, overnight; inhibition, % at 20 µM; 360,000 compounds, 1.7% hits; AID 588405;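 active = inhibition of at least 50% at 20 µM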
HIF-2a inh: HIF-2a inhibition. 786-0 RCC cells HIF-2a reporter, luciferase luminescence, overnight. inhibition, % at 18.8 µM. 360,000 compounds, 0.72% hits. AID 624352;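 active = inhibition of the luminescence signal of 40% or more relative to plate controls, in a single-dose primary screen at 18.75 µM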
Mdm2-MdmX confirm: Mdm2/MdmX (human) interaction inhibition, confirmed. 740 compounds, 99% hits. SaOS-2 split-luciferase Mdm2/MdmX complementation, luminescence. inhibition, % at 8 µM. shares compounds with HIF-2a inh;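 active = mean inhibition of the luminescence signal across two replicates at or above 26 percent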
HIF-2a inh conf: confirmation of HIF-2a inhibitors; inhibition, % at 18.8 µM; 1,800 compounds, 56% hits; shares compounds with HIF-2a inh; 786-0 RCC cells, HIF-2a luciferase reporter luminescence, overnight; AID 651580;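 active = mean inhibition across four replicates of at least 40 percent at the single tested concentration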
HIF-1a counter: inhibits HIF-1a reporter, a counter-screen for HIF-2a inhibitors; MiaPaCa-2 HIF-1a luciferase reporter, desferoxamine, overnight; 1,800 compounds, 72% hits; shares compounds with HIF-2a inh; AID 651589; inhibition, % at 18.8 µM;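 active = mean inhibition of the reporter signal across four replicates at the single tested dose of 50% or more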
The depositor's hits bear a star.

Screening Cc1ccc(N(CC(=O)NCCc2ccc(F)cc2)S(=O)(=O)c2ccc(Cl)c([N+](=O)[O-])c2)c(C)c1 returned CF NFkB block -1, Shn3 inh set2 13, KKLEB tox -2, LMP1 NFkB inh 3, Peg3 prom inh 104*, HIF-2a inh 92*, HIF-2a inh conf 32 and HIF-1a counter 108*.
`Cc1ccc(NC(=O)Nc2nnc(CSCCOc3ccc(Cl)cc3)s2)cc1` gave CF NFkB block 8, Shn3 inh set2 18, KKLEB tox 8, LMP1 NFkB inh -3, Peg3 prom inh 16 and HIF-2a inh 8.
O=C(Nc1ccc(F)cc1)Nc1cc(OCC(F)(F)F)cc(OCC(F)(F)F)c1 was read as CF NFkB block 46, Shn3 inh set2 90*, KKLEB tox -35, LMP1 NFkB inh 28, Peg3 prom inh 41, HIF-2a inh 13 and Mdm2-MdmX confirm 93*.
For CC1=CC(C)(C)Nc2ccc(OC(=O)c3ccco3)cc21 the results were CF NFkB block 24, Shn3 inh set2 9, KKLEB tox 2, LMP1 NFkB inh -36, Peg3 prom inh 46, HIF-2a inh 81*, HIF-2a inh conf 83* and HIF-1a counter 92*.
COc1cc(C(=O)NCC(=O)OCc2ccc(F)cc2)cc(OC)c1OC was read as CF NFkB block -21, Shn3 inh set2 4, KKLEB tox 14, LMP1 NFkB inh 3, Peg3 prom inh 10 and HIF-2a inh 5.
`O=c1cc(-c2c(F)c(F)c(F)c(F)c2F)oc2ccccc12` gave CF NFkB block -7, Shn3 inh set2 69, KKLEB tox -6, LMP1 NFkB inh -12, Peg3 prom inh 84*, HIF-2a inh 62*, HIF-2a inh conf 33 and HIF-1a counter 80*.
Cc1ccc(OCCOC(=O)c2cc(S(=O)(=O)N3CCCCC3)ccc2N2CCOCC2)cc1 was read as CF NFkB block 8, Shn3 inh set2 78, KKLEB tox -10, LMP1 NFkB inh 6, Peg3 prom inh 17 and HIF-2a inh 6.
Screening CCC(Oc1ccccc1)C(=O)NC1CCCCCC1 (stereo unspecified) returned CF NFkB block -10, Shn3 inh set2 -6, KKLEB tox 0, LMP1 NFkB inh 4, Peg3 prom inh 9 and HIF-2a inh 10.
CCCCCCCCCCCCCCCCn1cc[n+](CC(C)=O)c1 was read as CF NFkB block 67*, Shn3 inh set2 84, KKLEB tox -67*, LMP1 NFkB inh 15, Peg3 prom inh 96*, HIF-2a inh 56*, HIF-2a inh conf 64* and HIF-1a counter 106*.
`CC(C)(C)c1ccc(C(=O)Nc2ccc(CC(=O)O)cc2)o1` gave CF NFkB block 11, Shn3 inh set2 69, KKLEB tox -2, LMP1 NFkB inh 72*, Peg3 prom inh 41, HIF-2a inh 83*, HIF-2a inh conf 96* and HIF-1a counter 79*.
`COc1ccccc1-c1cc(C(F)(F)F)c(C#N)c(=O)[nH]1` gave CF NFkB block 7, Shn3 inh set2 -18, KKLEB tox -1, LMP1 NFkB inh -15, Peg3 prom inh -1 and HIF-2a inh 7.
`OC(c1ccc(Cl)cc1)c1ncc(-c2ccc(Oc3ccccc3)cc2)[nH]1` (stereo unspecified) gave CF NFkB block -2, Shn3 inh set2 -8, KKLEB tox -14, Peg3 prom inh 33 and HIF-2a inh -30.
O=C(NCCc1ccccc1)C(c1cccs1)N(C(=O)CCl)c1ccc(Cl)cc1 (stereo unspecified) was read as CF NFkB block 105*, Shn3 inh set2 57, KKLEB tox -89*, LMP1 NFkB inh -4, Peg3 prom inh 109*, HIF-2a inh 92*, Mdm2-MdmX confirm 103*, HIF-2a inh conf 97* and HIF-1a counter 108*.
